According to the supplement of paper PMC10849652:
Of roughly 8,800 targets only a part is listed; those with a hit were picked by preference. About 0.5% of all pairs of compound and target were hits. Unmarked numbers belong to inactive results.

How the values were obtained:
Test in all cases: log2 fold change, soluble protein after heating vs DMSO (PISA); higher = thermal stabilisation; K562 lysate, 10 uM; active = over 0.2 and 3.5 SD of the protein, either way, in both replicates (recomputed)
vemurafenib = compound: CCCS(=O)(=O)Nc1ccc(F)c(C(=O)c2c[nH]c3ncc(-c4ccc(Cl)cc4)cc23)c1F [vemurafenib]
Outline: (§1)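 Values give the log-two fold change in thermal stability against solvent controls, from duplicates. Crude K562 extract at 1 mg/mL protein, made by dounce homogenisation in PBS pH 7.4 with 1 mM MgCl2, was treated with 10 μM compound for 30 min. After 3 min heating across 48°C-58°C, aliquots were pooled, adjusted to 0.5% NP-40 at 4°C and centrifuged at 21,000xg for 90 min. The supernatant was measured by TMTpro 16plex LC-MS/MS with channel sums equalised.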

[1] = compound: CCCS(=O)(=O)Nc1ccc(F)c(C(=O)c2c[nH]c3ncc(Cl)cc23)c1F
Outline: as §1

barasertib = compound: CCN(CCCOc1ccc2c(Nc3cc(CC(=O)Nc4cccc(F)c4)[nH]n3)ncnc2c1)CCOP(=O)(O)O [barasertib]
Outline: as §1

[2] = compound: CC[C@@H]1C(=O)N(C)c2cnc(Nc3ccc(C(=O)NC4CCN(C)CC4)cc3OC)nc2N1C1CCCC1
Outline: as §1

volasertib = compound: CC[C@@H]1C(=O)N(C)c2cnc(Nc3ccc(C(=O)N[C@H]4CC[C@H](N5CCN(CC6CC6)CC5)CC4)cc3OC)nc2N1C(C)C [volasertib]
Outline: as §1

[3] = compound: CCn1c(C(=O)N(C2CC2)C2CC2)cc2c3c(ncn3C)c(Nc3cc(C)n(C)n3)nc21
Outline: as §1

[4] = compound: CCn1cc(-c2ccnc3[nH]c(-c4cccc(CN(C)C)c4)cc23)c(-c2ccc(NC(=O)N(C)C)cc2)n1
Outline: as §1

[5] = compound: CN1CCC(CNc2ccc3ncc(-c4cccc(OC(F)(F)F)c4)n3n2)CC1
Outline: as §1

saracatinib = compound: CN1CCN(CCOc2cc(OC3CCOCC3)c3c(Nc4c(Cl)ccc5c4OCO5)ncnc3c2)CC1 [saracatinib]
Outline: as §1

sotrastaurin = compound: CN1CCN(c2nc(C3=C(c4c[nH]c5ccccc45)C(=O)NC3=O)c3ccccc3n2)CC1 [sotrastaurin]
Outline: as §1

Sequence of UniProt Q5HYI8 (Q5HYI8 whole entry, looked up): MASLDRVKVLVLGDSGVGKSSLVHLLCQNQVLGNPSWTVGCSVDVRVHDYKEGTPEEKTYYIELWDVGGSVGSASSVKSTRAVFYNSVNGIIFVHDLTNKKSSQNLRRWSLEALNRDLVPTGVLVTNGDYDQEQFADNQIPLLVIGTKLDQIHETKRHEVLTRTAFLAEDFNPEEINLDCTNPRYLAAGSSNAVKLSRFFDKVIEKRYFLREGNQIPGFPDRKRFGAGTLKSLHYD
Sequence of UniProt P11233 (P11233 whole entry, looked up): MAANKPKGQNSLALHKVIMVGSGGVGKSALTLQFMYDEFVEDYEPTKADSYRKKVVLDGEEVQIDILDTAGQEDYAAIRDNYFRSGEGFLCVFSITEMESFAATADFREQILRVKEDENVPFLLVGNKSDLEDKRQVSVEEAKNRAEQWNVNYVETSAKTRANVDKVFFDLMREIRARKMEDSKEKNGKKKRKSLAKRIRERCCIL
Sequence of UniProt O43819 (O43819 whole entry, looked up): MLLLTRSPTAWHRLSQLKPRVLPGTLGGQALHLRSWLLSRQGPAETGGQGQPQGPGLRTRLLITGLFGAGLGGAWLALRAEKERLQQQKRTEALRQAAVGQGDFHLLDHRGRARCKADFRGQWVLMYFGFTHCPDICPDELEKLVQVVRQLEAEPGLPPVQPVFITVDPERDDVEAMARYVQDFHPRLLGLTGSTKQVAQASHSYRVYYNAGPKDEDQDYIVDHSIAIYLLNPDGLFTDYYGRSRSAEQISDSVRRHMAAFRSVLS
Sequence of UniProt Q6GYQ0 (Q6GYQ0 whole entry, looked up): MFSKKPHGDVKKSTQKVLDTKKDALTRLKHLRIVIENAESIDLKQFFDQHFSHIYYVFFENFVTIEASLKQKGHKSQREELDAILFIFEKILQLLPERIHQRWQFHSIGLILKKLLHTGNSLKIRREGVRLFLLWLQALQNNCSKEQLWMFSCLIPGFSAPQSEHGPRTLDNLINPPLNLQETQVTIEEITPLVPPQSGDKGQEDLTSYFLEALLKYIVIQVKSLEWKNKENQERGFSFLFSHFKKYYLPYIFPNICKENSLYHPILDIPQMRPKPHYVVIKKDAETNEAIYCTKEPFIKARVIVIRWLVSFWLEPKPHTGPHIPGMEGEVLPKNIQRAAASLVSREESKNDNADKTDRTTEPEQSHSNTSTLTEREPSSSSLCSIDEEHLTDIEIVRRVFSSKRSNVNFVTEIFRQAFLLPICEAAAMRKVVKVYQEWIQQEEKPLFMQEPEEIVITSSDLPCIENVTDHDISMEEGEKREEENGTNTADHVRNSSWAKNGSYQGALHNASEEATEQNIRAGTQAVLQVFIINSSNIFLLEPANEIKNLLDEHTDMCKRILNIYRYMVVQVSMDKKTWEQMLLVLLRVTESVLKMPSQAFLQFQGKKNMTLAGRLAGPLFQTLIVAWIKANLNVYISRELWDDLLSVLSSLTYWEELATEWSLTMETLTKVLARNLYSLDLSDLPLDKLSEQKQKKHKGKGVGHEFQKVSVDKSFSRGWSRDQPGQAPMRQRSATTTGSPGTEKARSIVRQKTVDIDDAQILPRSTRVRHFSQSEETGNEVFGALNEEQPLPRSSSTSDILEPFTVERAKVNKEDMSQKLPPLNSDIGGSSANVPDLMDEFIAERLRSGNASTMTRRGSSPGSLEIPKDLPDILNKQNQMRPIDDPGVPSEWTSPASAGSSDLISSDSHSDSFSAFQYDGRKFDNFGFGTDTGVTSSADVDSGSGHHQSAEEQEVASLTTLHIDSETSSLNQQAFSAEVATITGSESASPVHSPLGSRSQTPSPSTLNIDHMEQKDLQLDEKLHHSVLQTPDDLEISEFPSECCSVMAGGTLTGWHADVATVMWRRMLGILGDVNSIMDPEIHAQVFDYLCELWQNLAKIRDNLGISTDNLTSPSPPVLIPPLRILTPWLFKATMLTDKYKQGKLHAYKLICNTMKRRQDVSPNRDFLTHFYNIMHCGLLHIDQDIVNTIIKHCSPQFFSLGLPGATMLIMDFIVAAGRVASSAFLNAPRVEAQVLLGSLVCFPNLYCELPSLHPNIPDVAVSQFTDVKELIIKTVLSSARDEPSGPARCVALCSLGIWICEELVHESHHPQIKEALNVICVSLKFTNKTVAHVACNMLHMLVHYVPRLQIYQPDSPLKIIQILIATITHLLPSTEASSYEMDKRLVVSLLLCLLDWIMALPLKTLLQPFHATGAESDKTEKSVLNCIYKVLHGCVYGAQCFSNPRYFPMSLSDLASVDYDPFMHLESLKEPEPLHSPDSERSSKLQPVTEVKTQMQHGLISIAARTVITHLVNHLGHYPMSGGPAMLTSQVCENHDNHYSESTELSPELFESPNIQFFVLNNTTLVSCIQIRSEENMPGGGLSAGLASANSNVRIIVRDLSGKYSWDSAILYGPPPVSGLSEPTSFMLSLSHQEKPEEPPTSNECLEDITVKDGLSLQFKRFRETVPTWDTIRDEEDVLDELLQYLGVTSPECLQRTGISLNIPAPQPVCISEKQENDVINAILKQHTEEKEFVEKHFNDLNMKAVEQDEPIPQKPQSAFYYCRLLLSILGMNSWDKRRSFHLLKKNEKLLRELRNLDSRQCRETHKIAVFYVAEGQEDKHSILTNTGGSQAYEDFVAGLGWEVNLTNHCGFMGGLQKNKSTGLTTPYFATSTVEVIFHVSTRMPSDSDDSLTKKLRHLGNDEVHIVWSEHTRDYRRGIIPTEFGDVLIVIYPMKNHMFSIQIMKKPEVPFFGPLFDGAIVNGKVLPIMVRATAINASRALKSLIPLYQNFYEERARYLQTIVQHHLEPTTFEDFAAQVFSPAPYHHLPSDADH
Sequence of UniProt Q8NBX0 (Q8NBX0 whole entry, looked up): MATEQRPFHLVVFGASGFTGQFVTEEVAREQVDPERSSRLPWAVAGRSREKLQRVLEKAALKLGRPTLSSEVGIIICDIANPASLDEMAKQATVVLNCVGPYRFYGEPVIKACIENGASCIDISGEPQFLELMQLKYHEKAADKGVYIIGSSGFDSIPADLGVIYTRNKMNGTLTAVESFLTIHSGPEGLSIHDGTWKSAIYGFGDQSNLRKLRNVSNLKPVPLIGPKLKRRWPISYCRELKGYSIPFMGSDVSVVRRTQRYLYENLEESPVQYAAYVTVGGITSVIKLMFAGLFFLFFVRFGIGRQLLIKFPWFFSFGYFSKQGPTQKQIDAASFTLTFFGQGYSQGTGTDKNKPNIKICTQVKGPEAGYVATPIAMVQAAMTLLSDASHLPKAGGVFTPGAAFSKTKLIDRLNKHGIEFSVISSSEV
Sequence of UniProt P53805 (P53805 whole entry, looked up): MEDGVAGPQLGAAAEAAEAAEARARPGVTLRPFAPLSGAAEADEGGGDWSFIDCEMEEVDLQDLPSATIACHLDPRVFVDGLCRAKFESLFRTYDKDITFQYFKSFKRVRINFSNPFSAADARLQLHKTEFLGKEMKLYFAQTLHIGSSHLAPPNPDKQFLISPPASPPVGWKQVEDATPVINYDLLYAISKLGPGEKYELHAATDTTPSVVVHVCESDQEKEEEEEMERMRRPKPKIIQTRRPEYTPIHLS
Sequence of UniProt P51159 (P51159 whole entry, looked up): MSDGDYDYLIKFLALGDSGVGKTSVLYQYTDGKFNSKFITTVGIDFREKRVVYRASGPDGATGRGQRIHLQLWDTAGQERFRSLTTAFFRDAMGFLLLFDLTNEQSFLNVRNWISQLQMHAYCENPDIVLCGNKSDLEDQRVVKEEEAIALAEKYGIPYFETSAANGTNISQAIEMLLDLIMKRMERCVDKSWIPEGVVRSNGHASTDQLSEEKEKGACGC
Sequence of UniProt P35249 (P35249 whole entry, looked up): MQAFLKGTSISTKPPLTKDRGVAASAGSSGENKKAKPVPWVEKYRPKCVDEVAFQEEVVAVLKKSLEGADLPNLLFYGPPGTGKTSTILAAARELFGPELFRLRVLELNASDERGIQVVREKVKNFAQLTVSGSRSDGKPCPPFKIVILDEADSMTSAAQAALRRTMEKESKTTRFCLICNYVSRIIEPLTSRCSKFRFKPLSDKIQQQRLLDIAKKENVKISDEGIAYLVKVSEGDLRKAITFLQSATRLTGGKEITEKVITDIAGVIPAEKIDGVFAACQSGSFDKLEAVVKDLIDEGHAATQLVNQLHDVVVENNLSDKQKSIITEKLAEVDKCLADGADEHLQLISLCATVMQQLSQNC
Sequence of UniProt Q7Z6M1 (Q7Z6M1 whole entry, looked up): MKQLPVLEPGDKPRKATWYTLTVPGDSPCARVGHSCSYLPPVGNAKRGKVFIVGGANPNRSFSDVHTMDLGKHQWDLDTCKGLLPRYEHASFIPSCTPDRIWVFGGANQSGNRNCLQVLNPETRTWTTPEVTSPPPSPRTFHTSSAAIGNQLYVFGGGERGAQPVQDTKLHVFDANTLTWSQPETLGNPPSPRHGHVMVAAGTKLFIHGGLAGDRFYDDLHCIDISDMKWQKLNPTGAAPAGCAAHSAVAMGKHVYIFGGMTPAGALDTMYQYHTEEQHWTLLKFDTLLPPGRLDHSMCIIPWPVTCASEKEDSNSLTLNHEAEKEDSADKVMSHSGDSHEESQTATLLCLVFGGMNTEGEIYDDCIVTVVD
Sequence of UniProt Q9H0U4 (Q9H0U4 whole entry, looked up): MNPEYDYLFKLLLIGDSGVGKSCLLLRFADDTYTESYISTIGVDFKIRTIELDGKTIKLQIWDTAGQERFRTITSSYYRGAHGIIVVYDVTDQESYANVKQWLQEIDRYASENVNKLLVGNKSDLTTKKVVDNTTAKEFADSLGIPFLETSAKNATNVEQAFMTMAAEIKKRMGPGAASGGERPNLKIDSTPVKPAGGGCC
Sequence of UniProt O43502 (O43502 whole entry, looked up): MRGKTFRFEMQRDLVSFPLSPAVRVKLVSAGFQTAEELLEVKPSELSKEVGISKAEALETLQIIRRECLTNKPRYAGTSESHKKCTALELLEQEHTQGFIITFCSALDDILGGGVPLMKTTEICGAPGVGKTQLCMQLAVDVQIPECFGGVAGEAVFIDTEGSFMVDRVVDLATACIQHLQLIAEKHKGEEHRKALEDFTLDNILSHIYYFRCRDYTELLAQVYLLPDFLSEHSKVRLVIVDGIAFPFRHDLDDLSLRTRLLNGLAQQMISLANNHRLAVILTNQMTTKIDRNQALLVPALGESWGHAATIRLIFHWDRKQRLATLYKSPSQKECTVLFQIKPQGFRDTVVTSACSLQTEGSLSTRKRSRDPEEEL

| Target | log2 fold change (vemurafenib) | log2 fold change [1] | log2 fold change (barasertib) | log2 fold change [2] | log2 fold change (volasertib) | log2 fold change [3] | log2 fold change [4] | log2 fold change [5] | log2 fold change (saracatinib) | log2 fold change (sotrastaurin) |
| --- | --- | --- | --- | --- | --- | --- | --- | --- | --- | --- |
| RIPK1 (UniProt Q13546) | -0.053 | 0.027 | 0.01 | -0.026 | -0.066 | 0.027 | -0.019 | -0.013 | 0.016 | -0.045 |
| RTTN (UniProt Q86VV8) | 0.066 | 0.011 | 0.043 | -0.101 | -0.293 | 0.099 | -0.347 | -0.316 | 0.047 |  |
| RAB27A (UniProt P51159) | -0.037 | -0.024 | 0.012 | -0.056 | -0.082 | 0.034 | 0.679 (active) | -0.048 | 0.021 | 0.001 |
| SDHA (UniProt P31040) | 0.042 | 0.018 | -0.032 | -0.004 | 0.002 | -0.003 | -0.022 | 0.02 | -0.02 | 0.005 |
| RPS9 (UniProt P46781) | -0.037 | -0.01 | -0.003 | -0.074 | -0.005 | 0.03 | 0.302 (active) | -0.063 | 0 | -0.023 |
| SCCPDH (UniProt Q8NBX0) | -0.013 | -0.054 | 0.118 | 0.128 | 0.055 | -0.107 | -0.12 | 0.233 | -0.092 | 0.094 |
| RAB1B (UniProt Q9H0U4) | -0.003 | 0.012 | 0.073 | 0.019 | 0.006 | -0.016 | -0.444 (active) | 0.171 | 0.021 | 0.017 |
| RALA (UniProt P11233) | 0.033 | 0.004 | -0.001 | 0.029 | 0.014 | -0.023 | -0.289 (active) | 0.169 | -0.021 | -0.027 |
| RAC2 (UniProt P15153) | 0.028 | 0.034 | 0.054 | 0.049 | -0.071 | -0.001 | -0.011 | 0.008 | 0.045 | -0.058 |
| SCD (UniProt O00767) | -0.03 | 0.111 | 0.042 | 0.006 | 0.098 | -0.082 | -0.504 (active) | 0.212 | 0.071 | 0.084 |
| RPL36AL (UniProt Q969Q0) | -0.039 | 0.012 | -0.009 | -0.04 | -0.013 | 0.076 | -0.076 | -0.004 | -0.091 | -0.032 |
| RCAN1 (UniProt P53805) | 0.028 | 0.061 | 0.034 | -0.022 | -0.026 | -0.06 | -0.024 | 0.041 | 0.025 | -0.056 |
| SCML2 (UniProt Q9UQR0) | 0.033 | -0.006 | -0.028 | -0.007 | -0.018 | 0.02 | 0.033 | 0.032 | 0.064 | -0.067 |
| RBM23 isoform 2 (UniProt Q86U06) | 0.2 | 0.02 | 0.234 | -0.153 | -0.011 | 0.058 | -0.01 | -0.143 | 0.064 | 0.131 |
| RALGAPB (UniProt Q86X10) | 0.044 | 0.016 | 0.103 | -0.008 | -0.023 | -0.013 | -0.09 | 0.07 | 0.017 | 0.032 |
| RFC4 (UniProt P35249) | 0.047 | 0.02 | 0.02 | -0.012 | -0.042 | 0.003 | -0.086 | 0.028 | 0.044 | 0.003 |
| RNF168 (UniProt Q8IYW5) | 0.152 | 0.134 | 0.235 | 0.128 | -0.062 | 0.138 | 0.015 | 0.035 | -0.007 | -0.06 |
| RAD51C (UniProt O43502) | -0.067 | -0.01 | -0.011 | -0.017 | 0.046 | -0.038 | -0.027 | 0.027 | 0.01 | 0.027 |
| RPL31 (UniProt P62899) | 0.01 | 0.004 | 0.004 | 0.006 | -0.005 | -0.013 | -0.043 | -0.005 | 0.024 | 0.014 |
| RABL3 (UniProt Q5HYI8) | 0.043 | 0.024 | 0.033 | -0.072 | -0.045 | 0.632 | -0.045 | -0.032 | 0.018 | 0.069 |
| RPL28 (UniProt P46779) | 0 | -0.016 | -0.049 | -0.001 | 0.006 | -0.017 | 0.278 (active) | -0.066 | -0.011 | -0.038 |
| RABEPK (UniProt Q7Z6M1) | -0.024 | 0.003 | -0.066 | 0.014 | -0.006 | -0.021 | 0.015 | 0.011 | -0.02 | -0.028 |
| SCO2 (UniProt O43819) | -0.064 | 0.054 | 0.019 | -0.075 | -0.028 | -0.087 | -0.235 | 0.076 | -0.046 | 0.003 |
| SESN2 (UniProt P58004) | -0.008 | 0.025 | 0.049 | -0.103 | -0.066 | 0.019 | 0.02 | -0.105 | -0.043 | 0.047 |
| RAI14 isoform 2 (UniProt Q9P0K7) | 0.001 | 0.066 | 0.061 | -0.019 | 0.005 | 0 | 0.045 | -0.011 | 0.031 | 0.026 |
| RANBP6 (UniProt O60518) | 0.008 | 0.025 | 0.013 | -0.016 | 0.013 | 0.068 | -0.045 | 0.06 | -0.038 | 0.002 |
| QTRT2 isoform 4 (UniProt Q9H974) | 0.003 | 0.012 | 0.004 | -0.022 | 0.036 | -0.035 | -0.318 (active) | 0.227 (active) | 0.016 | 0.013 |
| RALGAPA1 isoform 6 (UniProt Q6GYQ0) | -0.008 | 0.017 | 0.196 | 0.02 | -0.03 | -0.007 | -0.377 (active) | 0.074 | 0.049 | 0.03 |
| ROCK1 (UniProt Q13464) | 0.014 | 0.004 | 0.004 | 0.018 | -0.045 | 0.001 | -0.017 | 0.025 | -0.017 | 0.015 |
| RIOK3 (UniProt O14730) | 0.021 | -0.004 | 0.004 | -0.098 | -0.041 | -0.032 | -0.052 | -0.024 | -0.03 | 0.013 |
